# Experimental data as given in PubChem BioAssay (NCATS).
# Results filed as inconclusive are left out. Entries that show only a call come without a potency. Active and inactive are the calls of the source. Calls come from the whole dose curve; as a rule, active = well fitted curve in the direction sought with a large enough effect; inconclusive = small, poorly fitted or top-dose-only effect, or another doubt; inactive = no such curve, though single readings can be large; an effect the other way counts as inactive or inconclusive. *1 amine or outer side, *2 acyl side, *3 side chain or, on linkers, in order; H or OH if unused. Where a SMILES comes first, the peptide text is derived from it. Bridges are numbered along the chain shown (N, C = ends). [ ]: non-standard residue; d: D form. The star is where a group is joined. ξ: configuration not given here. ξhTyr(3S-OH,4S-OH,3'-OSO3H) = NC(C(=O)O)[C@H](O)[C@@H](O)c1ccc(O)c(OS(=O)(=O)O)c1; Orn(4R-OH,5R-OH) = O=C([C@H](C[C@@H](O)[C@@H](O)N[*:3])N[*:1])[*:2]; X2 = CCCCCOc1ccc(-c2cc(-c3ccc(C(=O)*)cc3)no2)cc1; X3 = C[C@H]1CN([*:1])C(C(=O)[*:2])[C@H]1O; ξGln(3R-OH) = NC(=O)C[C@@H](O)C(N)C(=O)O; ξPro(4R-OH) = O=C(O)C1C[C@@H](O)CN1; ξThr(3R) = C[C@@H](O)C(N)C(=O)O
# Tests used:
# [1] = P-glycoprotein substrates identified in KB-3-1 adenocarcinoma cell line, qHTS therapeutic library screen (AID 1346986); note: nearly all actives have a fitted effect of over 60% in size
# Procedure, shortened: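 Using luminescence to quantify ATP, parental and P-gp-overexpressing KB cells were compared after 72 h compound titration. KB-8-5-11 was also run with the P-gp inhibitor tariquidar.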
# [2] = P-glycoprotein substrates identified in KB-8-5-11 adenocarcinoma cell line, qHTS therapeutic library screen (AID 1346987); note: nearly all actives have a fitted effect of over 65% in size; for activity change, negative = cytotoxicity: series mostly up to about 44 µM
# Procedure, shortened: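 In this qHTS, P-gp-rich KB-8-5-11 cells received library compounds across a concentration range. Viability was quantified by luminescence after 72 h at 37 degree C.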
compound,measurement,setting,value
C/C=C(/C)C(=O)O[C@@H]1C[C@@H](OC(=O)/C(C)=C\C)[C@@]2(C)C3C(=O)C=C(C)C2C3C1(C)C,Potency,[1],inactive
same,Potency,[2],inactive
CC1(C)C=Cc2c(ccc3c2N=C2C(C)(C)[C@@H]4C[C@]56CCCN5C(=O)[C@@]4(C[C@]23O)NC6=O)O1,Potency,[1],inactive
same,Potency,[2],inactive
C=C1C(OC(C)=O)CCC2(C)CC3(O)OC(=O)C(C)=C3CC12 (stereo not given),Potency,[1],inactive
same,Potency,[2],inactive
O=C(/C=C/c1ccc(O)cc1)OC[C@@]1(O)C=C[C@@H]2C(C(=O)O)=CO[C@@H](O[C@@H]3O[C@H](CO)[C@@H](O)[C@H](O)[C@H]3O)[C@@H]21,Potency,[1],inactive
same,Potency,[2],inactive
CC1CCCCCCCc2cc(O)cc(O)c2C(=O)O1 (stereo not given),Potency,[1],inactive
same,Potency,[2],inactive
COc1cc(O)cc2c1C(=O)OC(C)CCCCCCC2 (stereo not given),Potency,[1],inactive
same,Potency,[2],inactive
COC(=O)c1c(CC=C(C)C)c(OC2OC(CO)C(O)C(O)C2O)c2ccccc2c1OC1OC(CO)C(O)C(O)C1O (stereo not given),Potency,[1],inactive
same,Potency,[2],inactive
C=CC(C)(C)C12Nc3c(ccc4c3OC(C)(C)C=C4)C1(O)CC1C(=O)N3CCCC3C(=O)N12 (stereo not given),Potency,[1],inactive
same,Potency,[2],inactive
CN(C)c1ccc(C2O[C@@H](c3ccccc3)C[C@H](c3ccccc3)O2)cc1 (stereo not given in full),Potency,[1],inactive
same,Potency,[2],inactive
CC(C)=CCC/C(C)=C/CO[C@@H]1O[C@H](CO[C@@H]2O[C@@H](CO)[C@H](O)[C@H]2O)[C@@H](O)[C@H](O)[C@H]1O,Potency,[1],inactive
same,Potency,[2],inactive
"CCCCCOc1ccc(-c2cc(-c3ccc(C(=O)N[C@H]4C[C@@H](O)[C@@H](O)NC(=O)C5[C@@H](O)[C@@H](C)CN5C(=O)C([C@H](O)CC(N)=O)NC(=O)C([C@H](O)[C@@H](O)c5ccc(O)c(OS(=O)(=O)O)c5)NC(=O)C5C[C@@H](O)CN5C(=O)C([C@@H](C)O)NC4=O)cc3)no2)cc1 (stereo partly drawn) (X2-[Orn(4R-OH,5R-OH)][ξThr(3R)][ξPro(4R-OH)][ξhTyr(3S-OH,4S-OH,3'-OSO3H)][ξGln(3R-OH)][X3]; lactam 1-C)",Potency,[1],inactive
same,Potency,[2],inactive
C=C1CCC2C(C)(C(=O)OC)CCCC2(C)C1CCC1=CCOC1=O (stereo not given),Potency,[1],inactive
same,Potency,[2],inactive
C=C1[C@H](OC(C)=O)[C@H]2[C@@H](OC(=O)c3ccccc3)[C@@H](C)C[C@]2(O)[C@@H](OC(C)=O)[C@H](C)/C=C/C(C)(C)C(=O)[C@H](OC(C)=O)[C@H]1OC(C)=O,Potency,[1],inactive
same,Potency,[2],inactive
CC1(C(=O)O)CC[C@]2(C(=O)OC3OC(CO)C(O)C(O)C3O)CC[C@]3(C)C(=CCC4[C@@]5(C)CC[C@H](OC6OCC(O)C(O)C6OC6OC(CO)C(O)C(O)C6O)C(C)(C)C5CC[C@]43C)C2C1 (stereo not given in full),outcome,[1],inactive [at 9.29 µM]
same,outcome,[2],inactive [at 9.29 µM]
C/C=C(\C)C(=O)OCC1OC(OCC2OC(OC3(CO)OC(CO)C(O)C3O)C(O)C(O)C2O)C(O)C(O)C1O (stereo not given),Potency,[1],inactive
same,Potency,[2],inactive
C=CC1(C)CC2CCC3C(C)(C(=O)O)CCCC3(C)C2=CC1=O (stereo not given),Potency,[1],inactive
same,Potency,[2],inactive
CC(=O)NC(C(=O)OC1CCC(C)(C)C2CC=C3C(=O)OCC3C12C)C(C)C (stereo not given),Potency,[1],inactive
same,Potency,[2],inactive
CC1CC(O)/C=C/C(O)/C=C\C(=O)O1 (stereo not given),Potency,[1],inactive
same,Potency,[2],inactive
C=C(C)C(O)COc1ccc(CC(=O)O)cc1 (stereo not given),Potency,[1],inactive
same,Potency,[2],inactive
O=C(Cn1c2ccccc2c2nc3n(c(=O)c21)CCS3)N1CCCC1,Potency,[1],inactive
same,Potency,[2],inactive
CC1=C[C@H](O)[C@H]2C(C)(C)CCC[C@]2(C)[C@@]1(O)CO,Potency,[1],inactive
same,Potency,[2],inactive
CC1(CO)CC(O)C2(C)CCC3(C)C(=CCC4C5(C=O)CCC(OC6OC(C(=O)O)C(O)C(O)C6OC6OC(C(=O)O)C(O)C(O)C6O)C(C)(C)C5CCC43C)C2C1 (stereo not given),outcome,[1],inactive [at 9.29 µM]
same,outcome,[2],inactive [at 9.29 µM]
CC1(C)Oc2ncnc(N)c2N=C1c1ccc(C2CCC(CC(=O)O)CC2)cc1 (stereo not given),Potency,[1],inactive
same,Potency,[2],inactive
C/C(=C\CCC(C)CCO)C(=O)OC[C@H]1O[C@@H](O[C@@H]2OC=C(C(=O)O)[C@H]3CC[C@](C)(O)[C@@H]23)C(O)[C@@H](O)C1O (stereo not given in full),Potency,[1],inactive
same,Potency,[2],inactive
CC(C)(O)C(O)C(=O)OCc1ccc(O[C@@H]2O[C@H](CO)[C@@H](O)[C@H](O)[C@H]2O)cc1 (stereo not given in full),Potency,[1],inactive
same,Potency,[2],inactive
CC(NC(=O)[C@H](Cc1ccccc1)NC(=O)OCc1ccccc1)C(=O)CF (stereo not given in full),Potency,[1],inactive
same,Potency,[2],inactive
CCC(C)/C=C(C)/C=C/C1=CC2=C(Cl)C(=O)C(C)(OC(C)=O)C(=O)C2=CN1C(CCC(=O)O)C(=O)O (stereo not given),Potency,[1],inactive
same,Potency,[2],inactive
FC(F)(F)Oc1ccc(-c2ccc3nnc(C(F)(F)F)n3c2)cc1,Potency,[1],inactive
same,Potency,[2],inactive
COC(=O)C1=COC(OC2OC(CO)C(O)C(O)C2O)C2C(C)CC(=O)C12O (stereo not given),Potency,[1],inactive
same,Potency,[2],inactive
COc1cc(/C=C/C(=O)O[C@H]2C[C@@H]3C(C(=O)O)=CO[C@@H](O[C@@H]4O[C@H](CO)[C@@H](O)[C@H](O)[C@H]4O)[C@@H]3[C@H]2C)ccc1O,Potency,[1],inactive
same,Potency,[2],inactive
C/C=C(\C)C(=O)O[C@H]1C=CC(=O)O[C@H]1/C=C/[C@H](O)[C@@H](C)O,Potency,[1],inactive
same,Potency,[2],inactive
C/C=C/C=C/C=C/C(=O)O[C@@H]1C=C(CO)[C@](O)(CO)[C@@]2(C)CCCC(C)(C)[C@H]12,Potency,[1],inactive
same,Potency,[2],inactive
CC1(C)OC(=O)CC(O)C2(C)C1CC(=O)C1(C)C2C(O)CC2(C)C(c3ccoc3)OC(=O)C3OC321 (stereo not given),Potency,[1],inactive
same,Potency,[2],inactive
CC1(C)OC(=O)C=C[C@@]2(C)C1CC(=O)[C@]1(C)C2CC[C@@]2(C)[C@H](c3ccoc3)OC(=O)[C@H]3O[C@]321 (stereo not given in full),Potency,[1],inactive
same,Potency,[2],inactive
O=C(/C=C/N1C[C@@H]2C[C@@H]1CN2c1ccccn1)c1ccccc1O,Potency,[1],inactive
same,Potency,[2],inactive
NC(Cc1c[nH]c2ccc(O)cc12)C(=O)O (stereo not given),Potency,[1],inactive
same,Potency,[2],inactive
C/C=C(\C)C(=O)OCC1OC(OC2OC(CO)C(O)C(O)C2O)C(O)C(O)C1O (stereo not given),Potency,[1],inactive
same,Potency,[2],inactive
C=C1[C@H](OC(C)=O)[C@H]2[C@@H](OC(C)=O)C(C)C[C@]2(OC(C)=O)C(=O)[C@H](C)/C=C/C(C)(C)C(=O)[C@H](OC(=O)C(C)C)[C@H]1OC(C)=O (stereo not given in full),Potency,[1],inactive
same,Potency,[2],inactive
CC(=O)OCC1OC(O[C@H]2CC[C@@]3(C)C(CC[C@]4(C)C3CC=C3[C@@H]5CC(C)(C)CC[C@]5(C(=O)O)CC[C@]34C)[C@]2(C)CO)C(O)C(O)C1OC1OC(C)C(O)C(OC2OCC(O)C(O)C2O)C1O (stereo not given in full),outcome,[1],inactive [at 9.29 µM]
same,outcome,[2],inactive [at 9.29 µM]
COC(=O)C(CC1CCCC1)c1ccc(S(C)(=O)=O)cc1 (stereo not given),Potency,[1],inactive
same,Potency,[2],inactive
C=C[C@H]1[C@H](O[C@@H]2O[C@H](CO)[C@@H](O)[C@H](O)[C@H]2O)OC=C(C(=O)OC)[C@H]1CC=O,Potency,[1],inactive
same,Potency,[2],inactive
CC1(C)CC[C@]2(C(=O)O)CC[C@]3(C)C(=CCC4[C@@]5(C)C[C@@H](O)[C@H](O)[C@@](C)(CO)C5[C@H](O)C[C@]43C)[C@@H]2C1 (stereo not given in full),Potency,[1],inactive
same,Potency,[2],inactive
C=CC(C)(O)CC/C=C(\C)C(=O)O[C@@H]1[C@@H](O)[C@H](OC(C)(C=C)CC/C=C(\C)C(=O)O[C@@H]2O[C@H](CO)[C@@H](O)[C@H](O)[C@H]2O)O[C@H](CO)[C@H]1OC(=O)/C(C)=C/CCC(C)(O)C=C (stereo not given in full),outcome,[1],inactive [at 9.29 µM]
same,"activity change, negative = cytotoxicity",[2],2.84% [at 9.29 µM] (inactive)
C/C=C/C=C/C=C/C(=O)N(C)C(C(=O)NC(C)C(=O)N1CCCC1C(N)=O)C(C)C (stereo not given),Potency,[1],inactive
same,Potency,[2],inactive
O=S(=O)(O)c1ccc(Nc2ncnc3c2ncn3[C@@H]2O[C@H](CO)[C@@H](O)[C@H]2O)cc1,Potency,[1],inactive
same,Potency,[2],inactive
C[C@H]1CC[C@@]2(OC1)O[C@H]1CC3C4CC[C@H]5C[C@@H](O[C@@H]6O[C@H](CO)[C@H](O[C@@H]7O[C@H](CO)[C@@H](O)[C@H](O[C@@H]8OC[C@@H](O)[C@H](O)[C@H]8O)[C@H]7O[C@@H]7O[C@H](CO)[C@@H](O)[C@H](O)[C@H]7O)[C@H](O)[C@H]6O)[C@H](O)C[C@]5(C)C4=CC(=O)[C@]3(C)[C@H]1[C@@H]2C (stereo not given in full),outcome,[1],inactive [at 9.29 µM]
same,"activity change, negative = cytotoxicity",[2],4.95% [at 9.29 µM] (inactive)
COc1cccc(Cn2ncc3c4sc(S(C)=O)cc4n(C)c3c2=O)c1 (stereo not given),Potency,[1],inactive
same,Potency,[2],inactive
C=C(C)[C@@H]1CC[C@]2(C(=O)O)CC[C@]3(C)C(CCC4[C@]5(C)C(CC[C@]43C)C(C)(C)[C@@H](O)[C@@H]5C(=O)O)C12 (stereo not given in full),Potency,[1],inactive
same,Potency,[2],inactive
C=C(CCO[C@@H]1O[C@H](CO)[C@@H](O)[C@H](O)[C@H]1O)C(=O)O,Potency,[1],inactive
same,Potency,[2],inactive
C=C(CO)C(=O)O[C@H]1C[C@@]23O[C@@H]2CC/C(=C/[C@H]2OC(=O)C(=C)[C@H]12)CO[C@H]3O,Potency,[1],inactive
same,Potency,[2],inactive
COc1ccc(OC)c(C2C(C#N)=C(N)Oc3n[nH]c(-c4ccc5ccccc5c4)c32)c1 (stereo not given),Potency,[1],inactive
same,Potency,[2],inactive
C=C1[C@H]2CCC3[C@]4(C)CCC[C@@](C)(C(=O)O)C4CC[C@]3(C2)[C@H]1OC(C)=O (stereo not given in full),Potency,[1],inactive
same,Potency,[2],inactive
CC1(C)CC[C@]2(C(=O)O[C@@H]3O[C@H](CO[C@@H]4O[C@H](CO)[C@@H](O)[C@H](O)[C@H]4O)[C@@H](O)[C@H](O[C@@H]4O[C@H](CO)[C@@H](O)[C@H](O)[C@H]4O)[C@H]3O)CC[C@]3(C)C(=CCC4[C@@]5(C)CC[C@H](O[C@@H]6OC[C@@H](O)[C@H](O)[C@H]6O)[C@@](C)(C(=O)O)C5CC[C@]43C)[C@@H]2C1 (stereo not given in full),outcome,[1],inactive [at 9.29 µM]
same,"activity change, negative = cytotoxicity",[2],2.51% [at 9.29 µM] (inactive)
COc1cc(C(=O)OCC2=CCC3C(C(=O)O)=COC(O[C@@H]4O[C@H](CO)[C@@H](O)[C@H](O)[C@H]4O)C23)ccc1O (stereo not given in full),Potency,[1],inactive
same,Potency,[2],inactive
C[C@@H]1O[C@@H](O[C@@H]2[C@@H](O)[C@H](O[C@@H]3[C@@H](O)[C@@H](O)[C@H](O[C@H]4[C@H](OC(=O)[C@]56CCC(C)(C)C[C@H]5C5=CCC7[C@@]8(C)C[C@H](O)[C@H](O[C@@H]9O[C@H](C(=O)O)[C@@H](O)[C@H](O)[C@H]9O)[C@@](C)(CO)C8[C@H](O)C[C@@]7(C)[C@]5(C)C[C@H]6O)O[C@@H](CO)[C@@H]4O)O[C@H]3C)OC[C@H]2O)[C@H](O)[C@H](O)[C@H]1O (stereo not given in full),outcome,[1],inactive [at 9.29 µM]
same,"activity change, negative = cytotoxicity",[2],8.82% [at 9.29 µM] (inactive)
